Data as given in PubChem BioAssay AID1053205 (Broad Institute, 2014).
Measured potencies and affinities stand elsewhere. Inconclusive results are not listed. Values without a mark were called inactive. Calls of active or inactive are those of the source.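 The calls were made as follows: active = compounds lowering the FRET ratio whose fitted half-maximal concentration is at most twice their top tested dose; inconclusive = flat partial drop between 30 and 70 percent, or bad fit; inactive = the rest.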

Molecular target: Voltage-dependent L-type calcium channel subunit alpha-1D (Homo sapiens) (UniProt Q01668)
Sequence (Q01668 whole entry, looked up): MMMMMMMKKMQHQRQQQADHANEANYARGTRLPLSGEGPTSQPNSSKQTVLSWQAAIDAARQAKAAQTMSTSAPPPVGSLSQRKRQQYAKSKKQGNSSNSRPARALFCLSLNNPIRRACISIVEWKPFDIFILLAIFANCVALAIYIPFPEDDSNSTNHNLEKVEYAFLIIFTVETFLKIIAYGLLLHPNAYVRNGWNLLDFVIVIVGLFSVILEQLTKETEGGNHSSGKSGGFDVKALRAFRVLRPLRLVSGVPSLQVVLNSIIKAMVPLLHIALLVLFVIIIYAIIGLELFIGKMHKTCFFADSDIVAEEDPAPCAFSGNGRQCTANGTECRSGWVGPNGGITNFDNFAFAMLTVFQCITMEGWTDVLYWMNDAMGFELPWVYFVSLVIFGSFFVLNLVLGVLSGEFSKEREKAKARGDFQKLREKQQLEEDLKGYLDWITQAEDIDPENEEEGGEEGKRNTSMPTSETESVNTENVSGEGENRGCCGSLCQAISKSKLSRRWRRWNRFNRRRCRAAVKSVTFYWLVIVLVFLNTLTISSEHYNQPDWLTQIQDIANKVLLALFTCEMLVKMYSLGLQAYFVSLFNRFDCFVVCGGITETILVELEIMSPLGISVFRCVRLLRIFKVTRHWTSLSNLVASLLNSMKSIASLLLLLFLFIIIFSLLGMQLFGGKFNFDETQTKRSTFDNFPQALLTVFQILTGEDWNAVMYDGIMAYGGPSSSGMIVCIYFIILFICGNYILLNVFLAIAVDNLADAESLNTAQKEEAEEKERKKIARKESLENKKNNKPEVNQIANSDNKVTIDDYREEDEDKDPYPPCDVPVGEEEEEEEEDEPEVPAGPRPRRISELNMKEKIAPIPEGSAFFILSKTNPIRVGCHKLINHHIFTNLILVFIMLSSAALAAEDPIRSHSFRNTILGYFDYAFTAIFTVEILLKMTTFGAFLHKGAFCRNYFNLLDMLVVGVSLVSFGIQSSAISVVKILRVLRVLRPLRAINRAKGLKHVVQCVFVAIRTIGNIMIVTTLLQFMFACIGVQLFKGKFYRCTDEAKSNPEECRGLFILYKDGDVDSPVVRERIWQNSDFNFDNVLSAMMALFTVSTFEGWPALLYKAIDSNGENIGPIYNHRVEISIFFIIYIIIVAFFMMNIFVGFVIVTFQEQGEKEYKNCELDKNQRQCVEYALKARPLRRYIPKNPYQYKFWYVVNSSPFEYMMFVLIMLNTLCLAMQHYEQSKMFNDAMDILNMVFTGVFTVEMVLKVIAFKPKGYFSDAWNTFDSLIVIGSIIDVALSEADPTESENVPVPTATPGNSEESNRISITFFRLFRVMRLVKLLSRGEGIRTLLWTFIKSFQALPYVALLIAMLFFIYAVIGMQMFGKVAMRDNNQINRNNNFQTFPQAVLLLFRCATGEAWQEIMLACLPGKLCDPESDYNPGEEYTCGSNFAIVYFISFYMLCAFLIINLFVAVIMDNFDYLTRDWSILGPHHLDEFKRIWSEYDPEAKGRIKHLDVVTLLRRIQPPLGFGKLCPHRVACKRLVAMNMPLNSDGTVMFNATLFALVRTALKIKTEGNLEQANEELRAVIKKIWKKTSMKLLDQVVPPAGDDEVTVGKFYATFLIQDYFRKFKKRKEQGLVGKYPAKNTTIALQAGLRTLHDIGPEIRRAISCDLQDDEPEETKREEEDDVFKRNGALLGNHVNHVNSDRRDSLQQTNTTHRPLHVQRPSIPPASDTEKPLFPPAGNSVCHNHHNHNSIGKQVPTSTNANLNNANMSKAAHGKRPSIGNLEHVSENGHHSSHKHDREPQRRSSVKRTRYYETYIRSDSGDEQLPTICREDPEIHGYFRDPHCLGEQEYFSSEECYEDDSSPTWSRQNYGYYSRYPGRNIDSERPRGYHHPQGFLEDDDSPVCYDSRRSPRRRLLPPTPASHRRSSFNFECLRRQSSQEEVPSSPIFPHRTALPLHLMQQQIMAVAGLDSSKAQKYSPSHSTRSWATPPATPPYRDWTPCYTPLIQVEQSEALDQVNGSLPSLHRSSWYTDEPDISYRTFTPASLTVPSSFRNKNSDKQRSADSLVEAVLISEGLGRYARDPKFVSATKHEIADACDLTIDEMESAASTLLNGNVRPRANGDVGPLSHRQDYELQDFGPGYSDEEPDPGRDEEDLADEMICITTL
Assay: inhibitors of CaV1.3 ICDI-IQ binding, dose response, cell-based, HEK293, YFP-IQ/CFP-ICDI FRET, cherry-picks (AID 1053205);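 also: 0% = median of neutral control wells and -100% = median of positive control wells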
Settings: HEK293 YFP-IQ/CFP-ICDI FRET ratio, 10 min; series mostly up to 35 µM

SMILES | outcome | FRET change, negative = inhibition
O=c1[nH]c2ccccc2nc1/C=C/c1ccccc1 | inactive | –
CCOC(=O)C1=CN(CC2CCCO2)C=C(C(=O)OCC)C1c1ccccc1C(F)(F)F (stereo unspecified) | inactive | –
O=C(O)c1cccc(Nc2nc(-c3cc4ccccc4oc3=O)cs2)c1 | inactive | –
Nc1ccc2nc(-c3ccccc3)cnc2c1 | inactive | –
O=C(NCc1nnnn1-c1ccc(Cl)cc1)C1CC(=O)N(c2ccc(F)cc2)C1 (stereo unspecified) | inactive | –
CC(=O)Oc1ccc(C(=O)Nc2cc(C)on2)cc1 | inactive | –
CC(C)CCN(CCC(C)C)CC(O)Cn1c2ccccc2c(=O)c2ccccc21 (stereo unspecified) | inactive | –
CC(C)CCn1c(CN2CC(C)OC(C)C2)nc2c1c(=O)n(C)c(=O)n2C (stereo unspecified) | inactive | –
Cc1cc2cc(CNC(=O)c3ccco3)ccc2n1C | inactive | –
CCOC(=O)c1cc(-c2ccccc2)sc1NC(=O)CSc1nnc(N)s1 | inactive | –
Cc1ccc(OCC(=O)NNc2c3ccccc3nc3ccccc23)cc1 | inactive | –
Cc1c(Nc2c3ccccc3nc3ccccc23)c(=O)n(-c2ccccc2)n1C | inactive | –
CN(C)CCOCCOc1ccc(Cl)c2ccccc12 | inactive | –
CN1CCc2c(sc(NC(=O)C3CCCCC3)c2C(N)=O)C1 | inactive | –
CCN(CC)c1ccc2cc(S(=O)(=O)c3ccc(Cl)cc3)c(=O)oc2c1 | inactive | –
Cc1nc2ccc(S(=O)(=O)Nc3ccc(-c4nc5cccnc5s4)cc3)cc2s1 | inactive | –
COc1ccccc1NS(=O)(=O)c1cc(NC(=O)CCNC(C)=O)ccc1C | inactive | –
COc1ccccc1/C=N/Nc1nc(C)cc(=O)[nH]1 | inactive | –

SMILES | outcome | FRET change, negative = inhibition
CCCOc1ccc(NC(=O)c2c(-c3ccccc3)noc2C)cc1 | inactive | –
O=C(Nc1ccc(-c2ccco2)cc1)C1CCCN(Cc2ccco2)C1 (stereo unspecified) | inactive | –
N#C/C(=C\c1ccc(N2CCOCC2)o1)C(=O)NCCc1ccccc1 | – | 166% [at 8 µM]
CCC(Sc1nc(N)c(NC(=O)c2ccc(OC)cc2)c(=O)[nH]1)C(=O)O (stereo unspecified) | inactive | –
N#CC1=C(N)Oc2cc(N)ccc2C1c1ccc(F)cc1F (stereo unspecified) | inactive | –
Cn1cccc1/C=N/NC(=O)c1sc2cc(Cl)ccc2c1Cl | inactive | –
N#C/C(=C\c1ccco1)C(=O)Nc1cccc2ncccc12 | inactive | –
Cc1cc(OC(=O)c2ccccc2Cl)ccc1N1C(=O)CCC1=O | inactive | –
Cc1nc(CCNC(=O)Cc2ccc(Cl)cc2)cs1 | inactive | –
O=C(CCCn1c(=O)c2sccc2n(Cc2cc(=O)n3ccccc3n2)c1=O)NCc1ccco1 | inactive | –
CCC(C)NC(=S)N1CCN(Cc2ccc3c(c2)OCO3)CC1 (stereo unspecified) | inactive | –
CCOC(=O)c1cc2c(=O)n3cccc(C)c3nc2n(CC(C)C)c1=NC(=O)c1ccco1 | – | 159% [at 8 µM]
CCN1CCc2c(sc(NC(=O)Nc3ccc(Cl)c(Cl)c3)c2C(N)=O)C1 | inactive | –
Cc1ccc(S(=O)(=O)CCC(=O)OCC(=O)Nc2cccc(S(=O)(=O)N3CCCCC3)c2)cc1 | inactive | –
O=C(O)c1ccc(N2N=C(c3ccccc3)CC2c2ccccc2)cc1 (stereo unspecified) | inactive | –
Cc1c(C(=O)NCc2cccc([N+](=O)[O-])c2)sc(=O)n1Cc1cccc(F)c1 | inactive | –
O=C(NNc1c2ccccc2nc2ccccc12)c1ccc(O)cc1 | inactive | –
CCCn1c(=N)c(S(=O)(=O)c2ccccc2)cc2c(=O)n3ccccc3nc21 | inactive | –
